Screening results (PubChem)
B2AR arrestin: qHTS assay of beta-arrestin-biased ligands of beta2-adrenergic receptor; 330,000 compounds, 0.02% hits; Beta-2 adrenergic receptor (Homo sapiens), P07550; Potency, µM (top dose mostly 46.1 µM), for the others: top-dose activation, usual class: activators; beta-arrestin recruitment to beta2AR, cell-based reporter;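 further: 0% = DMSO controls and full agonism = EC100 isoproterenol or metaproterenol; nearly all actives have a fitted effect of over 65% in size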
BCR signal inh: qHTS Assay to Find Inhibitors of Chronic Active B-Cell Receptor Signaling | ABC-DLBCL IkBa-CBG/CBR reporter, luminescence ratio, 4 h | Potency, µM (top dose mostly 46.1 µM), for the others: at the highest dose activity change, negative = inhibition, hits mostly inhibitors | 340,000 compounds, 0.05% hits | AID 493014, 2011; active means well fitted inhibition curve with a large enough effect in the signal ratio, with a control signal flat, not every such curve was filed as active; inconclusive means small, poorly fitted or top-dose-only effect, or effect the other way, or a change in a side signal; the % refers to the signal ratio;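 further: plate controls were basal doxycycline-induced cells for no effect and cells given 10 µM MG132 for full effect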
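TMD8 human ABC-DLBCL cells with doxycycline-inducible IκBα–green luciferase fusion and unfused red luciferase, in 0.5% FBS medium; compounds up to 46 uM, 4 h at 37C. Green/red luminescence ratio, filter-overlap corrected, fitted to concentration-response curves.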
FEN1 inhibitor: qHTS Assay for the Inhibitors of Human Flap endonuclease 1 (FEN1) | Recombinant FEN1 flap cleavage, fluorescence, 15 min | Potency, µM (highest dose often 114 µM), for inactives: top-dose activity change, negative = inhibition, hits mostly inhibitors | 390,000 compounds, 0.35% hits | AID 588795, 2011; further: nearly all actives have a fitted effect of over 65% in size
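Recombinant FEN1 (10 nM) was preincubated with pin-transferred compounds for 15 min at room temperature, then flap DNA substrate (50 nM final) was added. Plates were read at 0 and 15 min, and normalized concentration–response data were fitted to a four-parameter Hill equation.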
Tb PGK inh: qHTS Assay to Find Inhibitors of Phosphoglycerate Kinase; PGK/GAPDH coupled, Kinase-Glo luminescence, 60 min; Phosphoglycerate kinase, glycosomal (Trypanosoma brucei brucei), P07378; AID 602233, 2012; Potency, µM (series often up to 57.5 µM), inactives show at the top dose activity change, negative = inhibition, most hits filed as inhibitors; 380,000 compounds, 0.043% hits; further: nearly all actives have a fitted effect of over 60% in size
Target sequence (P07378 whole entry, looked up): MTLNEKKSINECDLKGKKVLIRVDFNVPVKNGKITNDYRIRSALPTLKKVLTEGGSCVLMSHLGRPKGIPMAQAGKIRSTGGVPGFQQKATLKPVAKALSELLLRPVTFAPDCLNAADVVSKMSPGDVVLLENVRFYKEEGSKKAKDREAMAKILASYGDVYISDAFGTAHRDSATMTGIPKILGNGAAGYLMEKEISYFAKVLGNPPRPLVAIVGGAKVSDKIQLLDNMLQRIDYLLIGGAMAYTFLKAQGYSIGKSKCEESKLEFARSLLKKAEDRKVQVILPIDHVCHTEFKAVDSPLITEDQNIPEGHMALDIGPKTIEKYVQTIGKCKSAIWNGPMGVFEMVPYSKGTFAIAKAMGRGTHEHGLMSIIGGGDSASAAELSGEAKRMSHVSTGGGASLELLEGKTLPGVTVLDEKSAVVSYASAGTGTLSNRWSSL
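Luminescent ATP detection (Kinase-Glo Plus) follows a 60-minute room-temperature incubation, with wells lacking PGK as controls. Buffer: 100 mM TEA (pH 7.6), 5 mM MgCl2, 0.01% Tween-20. Coupling enzyme GAPDH (100 nM final) supplies unstable 1,3-BPG in-well.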
Anesthetic bind: qHTS Assay for Identification of Novel General Anesthetics. Ferritin light chain (Equus caballus), P02791. apoferritin/1-aminoanthracene competitive binding, fluorescence. Potency, µM (highest dose often 77.5 µM), for the others: at the highest dose activity change, negative = displacement, usual class: inhibitors. 350,000 compounds, 0.074% hits; further: nearly all actives have a fitted effect of over 20% in size
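Horse-spleen apoferritin (10 uM) in 50% saturated 1-aminoanthracene in PBS was incubated 10 min at room temperature with compound. Fluorescence (ex 380, em 535 nm) was normalized to free and bound 1-AMA, with concentration-response fitted by a four-parameter Hill equation.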
Pin1 inh: qHTS Assay to Find Inhibitors of Pin1 | Peptidyl-prolyl cis-trans isomerase NIMA-interacting 1 (Homo sapiens), Q13526 | Pin1 FP peptide displacement, HiFluor488, 10 min | Potency, µM (highest dose often 115 µM), for the others: at the highest dose activity, negative = inhibition, most hits filed as inhibitors | 390,000 compounds, 0.009% hits; active means well fitted inhibition curve with a large enough effect in the polarisation, with a control signal flat, not every such curve was filed as active; inconclusive means small, poorly fitted or top-dose-only effect, or effect the other way, or a change in a side signal; inactive means no such curve, though single readings can be large or run the other way; the % refers to the polarisation
Target sequence (Q13526 whole entry, looked up): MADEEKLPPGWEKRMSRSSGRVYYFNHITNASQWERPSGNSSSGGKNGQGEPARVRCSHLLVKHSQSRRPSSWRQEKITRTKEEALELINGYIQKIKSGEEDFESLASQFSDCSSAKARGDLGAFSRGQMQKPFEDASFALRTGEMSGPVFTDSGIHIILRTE
* marks the source's active call; other numbers are inactive results; i = inactive; ? = inconclusive; . = no result given; [ ] = remark or other dose. Only some compounds are listed: those with a hit (about 0.45% of all), similar ones and a draw of the others. Unless noted, the call rests on the fitted dose curve; in most records, active means well fitted curve in the direction sought with a large enough effect; inconclusive means small, poorly fitted or top-dose-only effect, or another doubt; inactive means no such curve, though single readings can be large; an effect the other way counts as inactive or inconclusive. Unless noted, on the % scale 0 is the no-effect control and ±100 the full control effect; potency means the concentration at half of the fitted maximal effect.

SMILES	B2AR arrestin	BCR signal inh	FEN1 inhibitor	Tb PGK inh	Anesthetic bind	Pin1 inh
Cc1ccccc1C(=O)N1CCN(c2ccc(NC(=O)c3ccc([N+](=O)[O-])o3)cc2)CC1	0%	?	11%	-6%	-6%	1%
O=C(O)c1cccc(N2C(=O)c3cc([N+](=O)[O-])cc4cc([N+](=O)[O-])cc(c34)C2=O)c1	-1%	?	20µM*	25µM*	-23%	.
C=CCn1c(-c2ccc(Cl)cc2)c[nH]c1=S	20µM*	?	-2%	4%	-6%	2%
CN(C)CCCNc1nc(-c2ccccc2)nc2ccccc12	-1%	4%	-13%	i	-11%	0%
COc1ccc(C2Nc3ccccc3C(=O)N2Cc2cccc(C(F)(F)F)c2)cc1COc1ccc(NC(C)=O)cc1 (stereo not given)	.	.	.	.	.	0%
O=c1oc2ccccc2c2oc3cc(O)c(O)cc3c12	0%	?	45µM*	-8%	-1%	?
CC(=O)c1ccc(NC(=O)c2ccc([N+](=O)[O-])o2)cc1	3%	?	?	-1%	-9%	1%
CN(C)CCCN1C(=O)c2cc3ccccc3cc2C1=O	-1%	1%	1%	6%	-1%	-1%
N#Cc1nc(Nc2cc(F)cc(F)c2)c2ncn(C3CCCC3)c2n1	.	.	.	.	.	21%
O=C1c2cccc3cccc(c23)C(=O)C1(O)O	.	.	1µM*	-11%	.	?
CC(=O)N1C(=O)c2cccc3cccc(c23)C(=O)N1C(C)=O	0%	?	0%	i	-9%	20%
N#Cc1c(SCC(=O)Nc2nccs2)sc2c(O)cc(=O)[nH]c12	0%	?	45µM*	-11%	-7%	?
O=C(CNC(=O)c1cccs1)OCC(=O)c1ccc2ccccc2c1	0%	0%	-15%	i	14µM*	-6%
CCCSc1nnc(NC(=O)CSc2sc3c(O)cc(=O)[nH]c3c2C#N)s1	0%	0%	35µM*	-26%	-20%	.
Cc1cc(C)c(S(=O)(=O)Nc2cc(SCC(=O)O)c(O)c3ccccc23)cc1C	7%	-7%	-35%	-9%	-15%	?
O=[N+]([O-])c1cc(F)c2cccnc2c1O	-1%	16µM*	?	.	6%	-4%
COc1ccc(C2c3c(nc(CCCc4ccccc4)[nH]c3=O)Oc3ccc4ccccc4c32)cc1OC (stereo not given)	.	.	.	.	.	57%
CC1CCN(S(=O)(=O)c2ccc3c(c2)CCC(=O)N3CC(=O)Nc2cccc(C#N)c2)CC1	0%	10%	6%	14µM*	-5%	?
COc1cccc(C2c3c(ncn(-c4ccccc4SC)c3=N)Oc3ccc4ccccc4c32)c1 (stereo not given)	.	.	.	.	.	20%
O=C(O)c1cc(N=Nc2ccc(-c3ccc(N=Nc4ccc(O)c(C(=O)O)c4)cc3)cc2)ccc1O	.	.	.	.	-16%	.
N#C/C(=C\c1c(Cl)cccc1Cl)c1nc2ccccc2o1	23µM*	-10%	-5%	-4%	-6%	24%
CC(=O)NS(=O)(=O)c1cccnc1Nc1ccc(Cl)c(Cl)c1	0%	?	1%	-2%	-15%	-11%
CCOc1ccc2noc3c2c1C(=O)c1ccccc1-3	0%	14%	-7%	-9%	62%	5%
O=C(COc1ccccc1O)c1cccs1	0%	2%	3%	-5%	28µM*	0%
Cc1cc(C)c(S(=O)(=O)/N=C2/C=C(SCC(=O)O)C(=O)c3ccccc32)cc1C	0%	?	10µM*	-6%	-9%	?
SMILES	B2AR arrestin	BCR signal inh	FEN1 inhibitor	Tb PGK inh	Anesthetic bind	Pin1 inh
O=S1(=O)N=C(Oc2ccc(Cl)cc2)c2ccccc21	.	.	.	.	.	6%[163 µM]
Cc1cc2c(s1)c1cnn(Cc3ccccc3F)c(=O)c1n2Cc1ccccc1F	.	.	.	.	.	1%
Cc1cccc(-c2cc3nc(C)cc(NCCCN(C)C)n3n2)c1	0%	-18%	-22%	10%	-4%	1%
COc1cc(OC)cc(C(=O)Oc2c(CN3CCOCC3)cc(Cl)c3cccnc23)c1	4µM*	?	-3%	-2%	-18%	1%
CN(C)CCN1C(=O)c2cccc3cc([N+](=O)[O-])cc(c23)C1=O	.	.	20µM*	-1%	.	?
Cc1cccc(NC(=O)c2cc(NC(=O)c3ccco3)ccc2Cl)n1	0%	23µM*	42%	i	-10%	1%
O=[N+]([O-])c1cc([N+](=O)[O-])c2oc(-c3ccccc3)c(Br)c2c1O	-2%	?	45µM*	-21%	5%	.
CCOC(=O)c1ccc(-n2cnc3c(c2=N)C(c2cccc(OC)c2)c2c(ccc4ccccc24)O3)cc1 (stereo not given)	.	.	.	.	.	10%
Cc1nc(Nc2nc3ccccc3o2)nc2c1CCCC2	.	.	.	.	.	0%
O=C1CC(c2ccccc2)Oc2cc(O)cc(O)c21 (stereo not given)	0%	6%	11%	3%	-16%	?
Clc1ccc(CN(CCCNc2ncnc(NCCCc3cnc[nH]3)n2)c2ccc(Br)cn2)cc1Cl	.	.	.	.	.	4%
COC(=O)c1sccc1NC(=S)N1CCCCC1	0%	1%	-8%	0%	40µM*	5%
COc1cc(/C=N/NC(=O)c2cc(O)cc(O)c2)ccc1OC(=O)c1ccccc1	3%	?	50µM*	13µM*	-23%	?
CCOc1ccc2nc(N3C(=O)CNC3=S)sc2c1	4µM*	?	0%	-10%	0%	-4%
Cn1c2ccccc2c(=O)c2ccc(C#CC3(N)CCCCC3)cc21	-1%	?	22µM*	6%	48%	0%
C=CCNCCOc1ccc(C(C)(C)c2ccccc2)cc1	0%	-4%	-3%	-4%	?	0%
COc1cccc(C2c3c(ncn(-c4ccc(F)cc4)c3=N)Oc3ccc4ccccc4c32)c1 (stereo not given)	.	.	.	.	.	8%
Oc1ccccc1-c1nc(NCCN2CCOCC2)c2ccccc2n1	0%	?	?	3%	-21%	-4%
COc1cc2c(NC3CCN(C(C)C)CC3)nc(N3CCCN(C)CC3)nc2cc1OCCOCCN1CCCC1	.	.	20µM*	.	.	.
CSC1=NSC2=NC(=O)/C(=C/c3coc4ccc(O)cc4c3=O)C(=N)N12	0%	?	45µM*	?	43%	?
O=S1(=O)N=C(Oc2cccc(C(F)(F)F)c2)c2ccccc21	.	.	.	.	.	-1%
O=C(O)c1cc(C(=O)O)cc(-c2ccc(/C=c3/sc4nc5ccccc5n4c3=O)o2)c1	0%	0%	35µM*	?	-9%	32%
